Measured values reported in the supplement of paper PMC6992640.
± gives the standard deviation of the averaged measurements.

How the values were obtained:
Assay in all cases: cell viability (% of vehicle); higher = less cytotoxic
Details in all cases: 10 µM; 72 h
HCI01 = system: HCI01 (cells of a triple-negative basal-like breast cancer xenograft)
HCI03 = system: HCI03 (cells of an ER-positive luminal breast cancer xenograft)
HCI09 = system: HCI09 (cells of a triple-negative luminal androgen receptor type breast cancer xenograft)
HCI11 = system: HCI11 (cells of an ER-positive luminal breast cancer xenograft)
HCI13 = system: HCI13 (cells of an ER-positive luminal breast cancer xenograft)
HCI16 = system: HCI16 (cells of a triple-negative basal-like breast cancer xenograft)
UCD52 = system: UCD52 (cells of a triple-negative basal-like breast cancer xenograft)
WHIM2 = system: WHIM2 (cells of a triple-negative basal-like breast cancer xenograft)
WHIM30 = system: WHIM30 (cells of a triple-negative basal-like breast cancer xenograft)
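Further: PDX cells carrying CMV promoter-driven luciferase, viability read as total photon flux per second by IVIS imaging following D-luciferin, vehicle control 0.1% DMSO.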

Structure (SMILES): CC(=O)N[C@H](Cc1ccc2ccccc2c1)C(=O)N[C@H](Cc1ccc(Cl)cc1)C(=O)N[C@H](Cc1cccnc1)C(=O)N[C@@H](CO)C(=O)N[C@@H](Cc1ccc(O)cc1)C(=O)N[C@H](CCCNC(N)=O)C(=O)N[C@@H](CC(C)C)C(=O)N[C@@H](CCCNC(=N)N)C(=O)N1CCC[C@H]1C(=O)N[C@H](C)C(N)=O [Cetrorelix]
- cell viability (HCI01): 111 ± 16
- cell viability (HCI03): 131
- cell viability (HCI09): 96.7 ± 19
- cell viability (HCI11): 102
- cell viability (HCI13): 190 ± 48
- cell viability (HCI16): 151
- cell viability (UCD52): 96.1 ± 7
- cell viability (WHIM2): 122 ± 61
- cell viability (WHIM30): 132 ± 7.8

Structure (SMILES): NNC(=O)c1ccncc1.Nc1ccc(C(=O)O)c(O)c1 [Pasiniazid]
- cell viability (HCI01): 94.9 ± 11
- cell viability (HCI03): 111
- cell viability (HCI09): 127 ± 61
- cell viability (HCI11): 122
- cell viability (HCI13): 182 ± 9.2
- cell viability (HCI16): 83.7
- cell viability (UCD52): 95.1 ± 3.1
- cell viability (WHIM2): 80.5 ± 33
- cell viability (WHIM30): 133 ± 5.1

Structure (SMILES): CCOC(=O)NC1CCC2C(C1)CC1C(=O)OC(C)C1C2C=Cc1ccc(-c2cccc(F)c2)cn1 (stereo unspecified) [Vorapaxar]
- cell viability (HCI01): 132 ± 37
- cell viability (HCI03): 121
- cell viability (HCI09): 90.5 ± 21
- cell viability (HCI11): 104
- cell viability (HCI13): 84.1 ± 22
- cell viability (HCI16): 108
- cell viability (UCD52): 76.4 ± 3.5
- cell viability (WHIM2): 115 ± 27
- cell viability (WHIM30): 72.6 ± 10

Structure (SMILES): CC1(C)SC2C(NC(=O)C(NC(=O)N3CCNC3=O)c3ccccc3)C(=O)N2C1C(=O)[O-].[Na+] (stereo unspecified) [Azlocillin sodium salt]
- cell viability (HCI01): 97.6 ± 24
- cell viability (HCI03): 131
- cell viability (HCI09): 104 ± 17
- cell viability (HCI11): 104
- cell viability (HCI13): 76.5 ± 9.1
- cell viability (HCI16): 130
- cell viability (UCD52): 97.766 ± 0.039
- cell viability (WHIM2): 106 ± 29
- cell viability (WHIM30): 125 ± 12

Structure (SMILES): Cc1nc2c([nH]1)CCN(C(=O)c1ccc(NC(=O)c3ccccc3-c3ccccc3)cc1)c1ccccc1-2.Cl [Conivaptan HCl]
- cell viability (HCI01): 111 ± 18
- cell viability (HCI03): 83.3
- cell viability (HCI09): 60.4 ± 7.1
- cell viability (HCI11): 85.3
- cell viability (HCI13): 99.5 ± 17
- cell viability (HCI16): 106
- cell viability (UCD52): 71.7 ± 2.5
- cell viability (WHIM2): 104 ± 22
- cell viability (WHIM30): 141 ± 2

Structure (SMILES): CC(=O)N1CCN(c2ccc(OCC3COC(Cn4ccnc4)(c4ccc(Cl)cc4Cl)O3)cc2)CC1 (single isomer, unassigned; (+)) [(+)-Ketoconazole]
- cell viability (HCI01): 151 ± 55
- cell viability (HCI03): 119
- cell viability (HCI09): 29.5 ± 5.5
- cell viability (HCI11): 87.9
- cell viability (HCI13): 98.9 ± 9.7
- cell viability (HCI16): 103
- cell viability (UCD52): 44.6 ± 2.7
- cell viability (WHIM2): 134 ± 9.5
- cell viability (WHIM30): 94.8 ± 11

Structure (SMILES): Cn1nnc2c(C(N)=O)ncn2c1=O [Temozolomide]
- cell viability (HCI01): 136 ± 12
- cell viability (HCI03): 125
- cell viability (HCI09): 105 ± 15
- cell viability (HCI11): 111
- cell viability (HCI13): 122 ± 17
- cell viability (HCI16): 136
- cell viability (UCD52): 97.8 ± 28
- cell viability (WHIM2): 117 ± 5.3
- cell viability (WHIM30): 107 ± 16

Structure (SMILES): CCOC(=O)C(CCc1ccccc1)NC(C)C(=O)N1C(=O)N(C)CC1C(=O)O.Cl (stereo unspecified) [Imidapril HCl]
- cell viability (HCI01): 105 ± 8.3
- cell viability (HCI03): 113
- cell viability (HCI09): 99.8 ± 7.1
- cell viability (HCI11): 102
- cell viability (HCI13): 126 ± 1.4
- cell viability (HCI16): 94.2
- cell viability (UCD52): 78 ± 3.8
- cell viability (WHIM2): 105 ± 3.3
- cell viability (WHIM30): 104 ± 10

Structure (SMILES): CCN(CCCc1ccccc1)CCCc1ccccc1.O=C(O)CC(O)(CC(=O)O)C(=O)O [Alverine Citrate]
- cell viability (HCI01): 99.4 ± 3.5
- cell viability (HCI03): 95.5
- cell viability (HCI09): 104 ± 10
- cell viability (HCI11): 94.6
- cell viability (HCI13): 190 ± 4.8
- cell viability (HCI16): 118
- cell viability (UCD52): 59.9 ± 0.87
- cell viability (WHIM2): 88.6 ± 4
- cell viability (WHIM30): 102 ± 15

Structure (SMILES): NC(=O)CC[C@H](N)C(=O)O [L-Glutamine]
- cell viability (HCI01): 85.6 ± 8.7
- cell viability (HCI03): 92.8
- cell viability (HCI09): 92.2 ± 25
- cell viability (HCI11): 87.4
- cell viability (HCI13): 101.1 ± 0.78
- cell viability (HCI16): 97.3
- cell viability (UCD52): 82.9 ± 3.6
- cell viability (WHIM2): 104 ± 3.9
- cell viability (WHIM30): 70.6 ± 7.1

Structure (SMILES): COc1ccc(-n2nc(C(N)=O)c3c2C(=O)N(c2ccc(N4CCCCC4=O)cc2)CC3)cc1 [Apixaban]
- cell viability (HCI01): 100.8 ± 0.64
- cell viability (HCI03): 113
- cell viability (HCI09): 93.5 ± 17
- cell viability (HCI11): 173
- cell viability (HCI13): 149 ± 8.9
- cell viability (HCI16): 82.4
- cell viability (UCD52): 90.7 ± 6.2
- cell viability (WHIM2): 97.6 ± 8.3
- cell viability (WHIM30): 85.2 ± 14

Structure (SMILES): COC(=O)C1CC2=CC(=O)CCC2(C)C23OC2CC2(C)C(CC[C@]24CCC(=O)O4)C13 (stereo partly specified) [Epleremone]
- cell viability (HCI01): 90.4 ± 5.2
- cell viability (HCI03): 105
- cell viability (HCI09): 100 ± 24
- cell viability (HCI11): 90.1
- cell viability (HCI13): 94.7 ± 9.2
- cell viability (HCI16): 116
- cell viability (UCD52): 100 ± 7.6
- cell viability (WHIM2): 108 ± 4.6
- cell viability (WHIM30): 114 ± 3.4

Structure (SMILES): O=C(NCC1CN(c2ccc(N3CCOCC3=O)cc2)C(=O)O1)c1ccc(Cl)s1 (stereo unspecified) [Rivaroxaban]
- cell viability (HCI01): 114 ± 11
- cell viability (HCI03): 119
- cell viability (HCI09): 89.9 ± 3.4
- cell viability (HCI11): 105
- cell viability (HCI13): 130 ± 15
- cell viability (HCI16): 94.8
- cell viability (UCD52): 85.2 ± 13
- cell viability (WHIM2): 109 ± 9
- cell viability (WHIM30): 117 ± 15

Structure (SMILES): Cc1cc(=O)[nH]c(=S)[nH]1 [Methylthiouracil]
- cell viability (HCI01): 97.2 ± 29
- cell viability (HCI03): 119
- cell viability (HCI09): 94.7 ± 16
- cell viability (HCI11): 93.8
- cell viability (HCI13): 119 ± 2.5
- cell viability (HCI16): 115
- cell viability (UCD52): 92.7 ± 7.9
- cell viability (WHIM2): 80.6 ± 8.1
- cell viability (WHIM30): 139 ± 5.5

Structure (SMILES): Cl.O=C1CN2Cc3c(ccc(Cl)c3Cl)NC2=N1 [Anagrelide HCl]
- cell viability (HCI01): 121 ± 3.8
- cell viability (HCI03): 140
- cell viability (HCI09): 103 ± 9.3
- cell viability (HCI11): 120
- cell viability (HCI13): 128 ± 11
- cell viability (HCI16): 103
- cell viability (UCD52): 84.4 ± 4.6
- cell viability (WHIM2): 116 ± 3.4
- cell viability (WHIM30): 98.1 ± 2.5

Structure (SMILES): NC(=O)NO [Hydroxyurea]
- cell viability (HCI01): 62.8 ± 36
- cell viability (HCI03): 111
- cell viability (HCI09): 89.2 ± 7.3
- cell viability (HCI11): 90
- cell viability (HCI13): 113 ± 11
- cell viability (HCI16): 110
- cell viability (UCD52): 78.7 ± 4.1
- cell viability (WHIM2): 96.5 ± 31
- cell viability (WHIM30): 125 ± 3.9

Structure (SMILES): CCOc1cc(C(CS(C)(=O)=O)N2C(=O)c3cccc(NC(C)=O)c3C2=O)ccc1OC (stereo unspecified)
- cell viability (HCI01): 161 ± 13
- cell viability (HCI03): 149
- cell viability (HCI09): 112.6 ± 0.15
- cell viability (HCI11): 121
- cell viability (HCI13): 150 ± 16
- cell viability (HCI16): 135
- cell viability (UCD52): 117 ± 13
- cell viability (WHIM2): 118 ± 7.6
- cell viability (WHIM30): 140 ± 16

Structure (SMILES): Cc1ccc(C(=O)C(C)CN2CCCCC2)cc1.Cl (stereo unspecified) [Tolperisone HCl]
- cell viability (HCI01): 118 ± 20
- cell viability (HCI03): 118
- cell viability (HCI09): 101 ± 3.6
- cell viability (HCI11): 92.5
- cell viability (HCI13): 47.8 ± 8.8
- cell viability (HCI16): 109
- cell viability (UCD52): 92.3 ± 8.6
- cell viability (WHIM2): 130 ± 6.4
- cell viability (WHIM30): 110 ± 3.9

Structure (SMILES): CCCC(NC(C)C(=O)N1C(C(=O)O)CC2CCCCC21)C(=O)OCC (stereo unspecified) [Perindopril]
- cell viability (HCI01): 110.1 ± 0.73
- cell viability (HCI03): 111
- cell viability (HCI09): 131 ± 35
- cell viability (HCI11): 111
- cell viability (HCI13): 134 ± 4.2
- cell viability (HCI16): 94.2
- cell viability (UCD52): 103 ± 2.7
- cell viability (WHIM2): 102 ± 5.3
- cell viability (WHIM30): 101 ± 2.5
